Source: PubChem (The Scripps Research Institute Molecular Screening Center)
FBW7 activator – human FBW7 E3 ligase activation, primary screen. AlphaScreen FBW7–phospho-cyclin E peptide binding, activator screen. normalized activity (activation), % at 26.1 µM. 0.13% of 650,000 active; in the data active = normalized activity above about 1.9%;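 also: purified mutant Fbw7 with reduced substrate affinity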
Target sequence (Q969H0 whole entry, looked up): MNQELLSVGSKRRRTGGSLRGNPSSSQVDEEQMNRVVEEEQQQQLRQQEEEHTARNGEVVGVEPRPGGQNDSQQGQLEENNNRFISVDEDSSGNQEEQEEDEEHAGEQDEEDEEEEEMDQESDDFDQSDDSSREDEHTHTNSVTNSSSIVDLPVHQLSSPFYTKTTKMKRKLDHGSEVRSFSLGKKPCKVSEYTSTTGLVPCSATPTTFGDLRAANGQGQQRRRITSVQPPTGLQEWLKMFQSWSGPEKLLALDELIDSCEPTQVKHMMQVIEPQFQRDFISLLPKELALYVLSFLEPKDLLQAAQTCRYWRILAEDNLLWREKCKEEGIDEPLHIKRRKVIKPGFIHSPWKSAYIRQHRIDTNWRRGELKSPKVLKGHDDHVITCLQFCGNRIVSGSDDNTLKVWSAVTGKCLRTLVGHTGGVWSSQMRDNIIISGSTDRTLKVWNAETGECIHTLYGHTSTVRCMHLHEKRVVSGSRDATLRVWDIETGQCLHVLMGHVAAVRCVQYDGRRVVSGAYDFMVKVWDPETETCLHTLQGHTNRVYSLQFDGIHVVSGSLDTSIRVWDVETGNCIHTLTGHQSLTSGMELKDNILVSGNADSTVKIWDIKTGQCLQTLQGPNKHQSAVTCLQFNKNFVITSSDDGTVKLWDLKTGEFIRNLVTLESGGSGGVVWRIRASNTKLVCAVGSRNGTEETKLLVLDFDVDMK
MITF inh – human MITF inhibition, primary screen | inhibition, % at 2.6 µM | AlphaScreen MITF homodimerization, bead proximity signal | 0.91% of 650,000 active | AID 1259374; in the data active = inhibition above about 50%;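 also: 0% = vehicle wells with protein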
TEAD-YAP block – TEAD-YAP interaction inhibition. HEK-TIYL cells, TEAD-Gal4/YAP UAS-luciferase luminescence. inhibition, % at 9.12 µM. 1.4% of 640,000 active; in the data active = inhibition above about 32%;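 also: 0% = median of test compound wells and 100% = reference inhibitor wells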
GPR151 activ – activates the human receptor GPR151. AID 1508602. 1% of 650,000 active. PathHunter beta-arrestin GPR151 cells, luminescence. Q8TDV0. activation, % at 11.2 µM; in the data active = activation above about 4.9%;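 also: 0% = median of compound wells and 100% = cells with positive control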
MITF inh conf – confirmation of human MITF inhibitors. shares compounds with MITF inh. AlphaScreen MITF homodimerization, biotin/His-MITF beads. inhibition, % at 2.6 µM. 16% of 4,700 active;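 active = inhibition above a cutoff derived from the DMSO control wells, cut at about 28% in these data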;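 also: 0% = MITF dimer wells with DMSO only; inhibitors lower the bead chemiluminescence by keeping MITF from dimerizing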
AS interf DR – counter-screen: compounds optically interfering with AlphaScreen. shares compounds with MITF inh. AlphaScreen optical interference counterscreen, cell-free. IC50, µM. 6% of 480 active. AID 1259373; call rule not given here
AS interf ctr – counter-screen: compounds optically interfering with AlphaScreen; shares compounds with MITF inh; LysRS AlphaScreen counterscreen, signal interference, triplicate; inhibition, % at 2.6 µM; 7.6% of 4,700 active;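 active = inhibition above a cutoff derived from the DMSO control wells, cut at about 30% in these data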
Starred values were filed as active, the others as inactive; nt = not tested or not shown. This is a sample that favours compounds with a hit; in the whole collection about 3.5% have one here.

SMILES | FBW7 activator | MITF inh | TEAD-YAP block | GPR151 activ | MITF inh conf | AS interf ctr | others
N#Cc1ccc(-c2ccc(OC3CCNCC3)cc2)cc1 | 0 | 18 | -42 | 0 | nt | nt
COc1ccc(NC(=O)CCN2C(=O)c3ccccc3S2(=O)=O)cc1 | 0 | 4 | -7 | -1 | nt | nt
CC(Cc1ccsc1)NC(=O)CSc1ccc2nnc(-c3cccnc3)n2n1 (stereo unspecified) | 1 | 15 | -3 | 1 | nt | nt
COc1ccc([N+](=O)[O-])cc1NC(=O)C1(c2ccc(OC)c(OC)c2)CCCC1 | 0 | 53* | -8 | 0 | -14 | -7
O=C1CCCC2=C1C(c1ccc(Cl)cc1)NC(=S)N2 (stereo unspecified) | 0 | 6 | 17 | 2 | nt | nt
Cc1ccccc1-c1nnc(SCC(=O)N2CCOCC2)o1 | 0 | 13 | -53 | 0 | nt | nt
COc1ccc(-c2noc(CC(=O)NCc3ccccn3)n2)cc1 | 0 | 7 | -4 | 0 | nt | nt
COc1cc(OC)c(OC)cc1CN1CCN(Cc2ccncc2)CC1 | 0 | 80* | 5 | -1 | 1 | 11
COc1ccc(CCNC(=O)CCn2c(SCC(=O)Nc3cccc(C(F)(F)F)c3)nc3ccccc3c2=O)cc1OC | 0 | 56* | 4 | 1 | -9 | -2
COc1ccc(Br)cc1CN1CCN(S(=O)(=O)Cc2ccccc2)CC1 | 0 | 62* | 16 | -1 | 6 | 26
COc1cccc(CN2CCN(Cc3ccccc3[N+](=O)[O-])CC2)c1OC | -1 | 61* | -6 | -1 | 21 | 27
CCC(C)NC(=O)C1=CC(c2ccc(OC)c(OC)c2)=NS(=O)(=O)N1C (stereo unspecified) | 0 | 8 | 12 | 1 | nt | nt
COc1ccc(NC(=O)c2cnn3c2NC(c2ccco2)CC3C(F)(F)F)cc1OC (stereo unspecified) | 0 | -6 | -7 | -1 | nt | nt
Nc1cccc(-c2nc3ccc(N)cc3[nH]2)c1 | 0 | 2 | -9 | -8 | nt | nt
CC1Cc2ccccc2N1C(=O)CN1CCN(C)CC1 (stereo unspecified) | 0 | 77* | 5 | -1 | -16 | 0
Cc1cc(=O)[nH]c(NCCc2ccccc2)n1 | 0 | 6 | 8 | 0 | nt | nt
Cc1cc(OCCOCCN2CCNCC2)cc(C)c1Cl | 0 | 64* | -5 | 0 | 4 | 8
O=c1c2ccccc2nc(SCc2ccccc2)n1-c1ccc(Cl)cc1 | 0 | -4 | -12 | 2 | nt | nt
Clc1ccc(N2CCN(Cc3ccc(Br)o3)CC2)cc1 | 0 | 58* | 2 | 1 | 4 | -1
CCOc1cc(CN2CCN(Cc3ccc4c(c3)OCO4)CC2)ccc1O | 0 | 75* | -8 | 0 | 14 | 13
COc1cccc(OC)c1C(=O)N1CCN(Cc2cccc(Br)c2)CC1 | 0 | 64* | 0 | -1 | -3 | -7
CN(C)CC(=O)Nc1c2c(nc3c1CCC3)CCCC2 | 0 | 59* | -8 | -1 | 0 | 0
O=C(O)CCP(=O)(O)CN1CCOCC1 | 0 | -8 | -2 | 2 | nt | nt
O=c1oc2ccc3ccccc3c2cc1-c1nc(-c2ccc([N+](=O)[O-])cc2)n[nH]1 | 0 | 72* | 5 | 1 | 7 | 13
CCCc1cc(CN(C)C(=O)c2ccc(-n3cc(NC(=O)c4ccoc4)cn3)cc2)[nH]n1 | 1 | 1 | 5 | 0 | nt | nt
SMILES | FBW7 activator | MITF inh | TEAD-YAP block | GPR151 activ | MITF inh conf | AS interf ctr | others
COc1cccc(CN2CCC(N3CCN(c4ccccc4OC)CC3)CC2)c1 | 0 | 56* | 3 | -3 | -4 | -3
O=C(NCC(=O)N1CCC(Cn2cnc3ccccc32)CC1)c1ccccc1 | 0 | 56* | 0 | 0 | 9 | 9
COC(=O)c1ccc(CN(C)C2CCN(C)CC2)cc1 | 0 | 57* | -5 | 0 | 11 | 16
Cc1ccn2c(NCC3CCCO3)c(-c3ccc(O)cc3O)nc2c1 (stereo unspecified) | 0 | 89* | -3 | -1 | 84* | 6 | AS interf DR=>6.5
O=C(N/N=C/c1cccnc1)c1ccccc1OCc1ccccc1 | 0 | -2 | -1 | 0 | nt | nt
Cc1ccc(S(=O)(=O)N2CCCC(N3CCOCC3)C2)cc1Cl (stereo unspecified) | 0 | 7 | 7 | 2 | nt | nt
CCC(=O)NC1=C(Nc2ccc(N)cc2)C(=O)c2ccccc2C1=O | 0 | 10 | -48 | -2 | nt | nt
CCOC(=O)C1=C(C)N=c2s/c(=C/c3cc(Br)c(Br)o3)c(=O)n2C1c1cccs1 (stereo unspecified) | 0 | 3 | -10 | -1 | nt | nt
COC(=O)Cc1c(C)c2ccc(OCC(N)=O)c(C)c2oc1=O | 0 | 73* | -2 | -1 | 12 | 10
CCCCOc1ccc(NC(=O)CC)cc1 | 0 | 7 | -16 | 1 | nt | nt
Cc1cc(Cl)cc(C)c1OCCN1CCNCC1 | 0 | 55* | 0 | 3 | -4 | -4
O=C(COc1ccc(Cl)cc1)N1CCN(c2ccccc2F)CC1 | 0 | -8 | -9 | -1 | nt | nt
CCOc1ccc2nc(N=C(NC(C)=O)NC(C)=O)nc(C)c2c1 | 0 | -7 | -56 | 0 | nt | nt
COc1ccc(CN2CCN(C(=O)c3cccc(F)c3)CC2)cc1Br | 0 | 59* | 3 | -1 | 15 | 15
O=C(NCCO)c1cccc(-c2cccs2)c1 | 0 | 59* | 1 | 3 | 59* | 1 | AS interf DR=>8.1
CN1CCN(CC(=O)c2cccs2)CC1 | 0 | 34 | -4 | -1 | nt | nt
Cc1cc(C)c(OCC(O)CN2CCN(Cc3ccc4c(c3)OCO4)CC2)c(C)c1 (stereo unspecified) | 0 | 52* | -1 | -1 | -5 | -7
C=CCNc1nc(-c2ccccn2)nnc1-c1ccccc1 | -1 | 70* | -5 | 3 | 69* | 100*
Cc1ccccc1N1C(=O)CC(Nc2ccc(C(=O)O)cc2)C1=O (stereo unspecified) | 0 | 26 | 5 | 0 | nt | nt
O=C(O)c1cc(N/N=C/c2ccc(N3CCOCC3)s2)ccc1Cl | 0 | 76* | -16 | -1 | 60* | 21 | AS interf DR=>7.1
CCC(C)c1ccccc1OCCCN1CCOCC1 (stereo unspecified) | 0 | 61* | 10 | 1 | -8 | 11
O=C(C(Cc1c[nH]c2ccccc12)NS(=O)(=O)c1ccc(Cl)cc1)N1CCCCC1 (stereo unspecified) | nt | nt | nt | -2 | nt | nt
COc1cc(CN2CCCN(C)CC2)cc2c1OCO2 | 1 | 39 | 12 | 1 | nt | nt
